Reference: PubChem BioAssay (NCI)
The panel holds about 83,000 compounds, 20% with a hit somewhere; the sample as a whole holds those more often.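 48-hour exposure, single concentration, 96-well plates; percent growth endpoint where 0 means no net growth. Active: below 10.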 Values without a mark were called inactive. Calls of active or inactive are those of the source.

These compounds were tested on COLO 205 colon (assay: NCI-60 one-dose screen, 48 h (100 = growth as untreated, 0 = no growth, -100 = all killed)). Conditions: 10 µM unless noted.

Compound	growth
CN(C)S(=O)(=O)Oc1ccc(-c2sc3cc(OS(=O)(=O)N(C)C)ccc3c2C(=O)c2ccc(OCCN3CCCCC3)cc2)cc1	36.1%
O=S(=O)(NCCCNc1nccc(-c2c(-c3cccc(F)c3)nc3occn23)n1)c1ccc(F)cc1	17.7%
Cc1ccc(-c2nc(N3CCNCC3)c3oc(-c4ccc(C)cc4)nc3n2)cc1	-81.2% (active)
COc1ccc(Cn2cc3c(c2-c2ccccc2)CCc2cnoc2-3)cc1	-30.1% (active)
CC(C)(C)n1cc(-c2ccnc(NCCCNS(=O)(=O)c3ccc(C(F)(F)F)cc3)c2)c(-c2cccc(F)c2)n1	76.9%
O=C(/C=C/c1ccccc1)c1ccc(Nc2nc(Nc3ccc(F)cc3)nc(Nc3ccc(Cl)cc3)n2)cc1	70.6%
COc1ccc2c(c1)/C(=N/c1n[nH]c(=S)s1)C(=O)N2	118%
Cc1ccc2nc(NC(=O)CSc3nc(-c4ccccc4)c(C#N)c4nnnn34)sc2c1	121%
N=C(N)c1ccc(-c2ccc(-c3cc(Cl)cc(Cl)c3)s2)nc1	-38.4% (active)
COc1ccc(Oc2nc(Nc3ccc(N4CCOCC4)cc3)ncc2NC(=O)Nc2cc(OC)cc(OC)c2)cc1	-54.8% (active)
CCCCNc1cc(-c2cn[nH]c2-c2cc(C)cc(OC)c2)nc(-c2cccnc2)n1	99.5%
